Measurements published in the supplement of paper PMC10849652.
Targets with a hit are over-represented here; the source holds about 7,900 in all. About 0.6% of all pairs of compound and target were hits.

Legend:
Assay in all cases: log2 fold change, soluble protein after heating vs DMSO (PISA); higher = thermal stabilisation; K562 cells, 10 uM, 30 min; active = over 0.2 and 3.5 SD of the protein, either way, in both replicates (recomputed)
[1] = compound: C1=CC=C(C=C1)[C@H](COC2=CC3=C(C=C2)NC(=O)N3)NC(=O)C4=CC=CN(C4=O)CC5=CC(=C(C=C5)F)F
In short: (§1)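 Values are thermal stability changes relative to control samples and are taken from duplicates. They are stated as log2 fold changes. Before quantification by TMTpro 16plex LC-MS/MS with equalised channel sums, K562 cells at 2×10^6 cells/mL were treated with 10 μM compound for 30 min, heated in aliquots for 3 min across 48°C-58°C, pooled, extracted in PBS with 0.5% NP-40 at 4°C, and centrifuged at 21,000xg for 90 min to give the soluble supernatant.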

[2] = compound: CC1=C(SC2=C1C(=N[C@H](C3=NN=C(N32)C)CC(=O)N)C4=CC=C(C=C4)Cl)C
In short: as §1

[3] = compound: CC1=C2C(=CC=C1)N=C(N(C2=O)C3=CC=CC=C3C)CN4C=NC5=C(N=CN=C54)N
In short: as §1

[4] = compound: Cc1sc2c(c1C)C(c1ccc(Cl)cc1)=N[C@@H](CC(=O)OC(C)(C)C)c1nnc(C)n1-2
In short: as §1

[5] = compound: c1ccc([C@@H]2C[C@H]2NC2CCNCC2)cc1
In short: as §1

Measured: log2 fold change

BRK1 isoform 2 (UniProt Q8WUW1)
inactive: [1] 0.018 | [2] -0.018 | [3] 0.025 | [4] -0.055 | [5] -0.013

ARL6IP4 (UniProt Q66PJ3)
inactive: [1] 0.036 | [2] 0.027 | [3] 0.009 | [4] -0.016 | [5] -0.011

ACP2 (UniProt P11117)
Chain of UniProt P11117 (P11117 whole entry, looked up): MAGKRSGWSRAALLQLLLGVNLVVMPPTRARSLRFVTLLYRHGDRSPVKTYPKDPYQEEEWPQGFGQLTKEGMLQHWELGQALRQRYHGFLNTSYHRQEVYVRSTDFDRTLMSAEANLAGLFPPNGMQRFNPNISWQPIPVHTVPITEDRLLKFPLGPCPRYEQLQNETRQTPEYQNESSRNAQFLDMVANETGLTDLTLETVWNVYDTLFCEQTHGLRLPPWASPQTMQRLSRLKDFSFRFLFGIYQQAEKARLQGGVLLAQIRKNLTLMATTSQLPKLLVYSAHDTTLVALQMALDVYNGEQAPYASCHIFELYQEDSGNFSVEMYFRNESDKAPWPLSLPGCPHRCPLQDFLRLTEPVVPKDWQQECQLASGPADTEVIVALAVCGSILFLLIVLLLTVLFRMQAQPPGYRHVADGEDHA
inactive: [1] 0.027 | [2] -0.023 | [3] 0.008 | [4] -0.023 | [5] 0.024

ACSL1 (UniProt P33121)
inactive: [1] -0.019 | [2] 0.043 | [3] 0.064 | [4] 0.001 | [5] -0.03

BAP1 (UniProt Q92560)
Chain of UniProt Q92560 (Q92560 whole entry, looked up): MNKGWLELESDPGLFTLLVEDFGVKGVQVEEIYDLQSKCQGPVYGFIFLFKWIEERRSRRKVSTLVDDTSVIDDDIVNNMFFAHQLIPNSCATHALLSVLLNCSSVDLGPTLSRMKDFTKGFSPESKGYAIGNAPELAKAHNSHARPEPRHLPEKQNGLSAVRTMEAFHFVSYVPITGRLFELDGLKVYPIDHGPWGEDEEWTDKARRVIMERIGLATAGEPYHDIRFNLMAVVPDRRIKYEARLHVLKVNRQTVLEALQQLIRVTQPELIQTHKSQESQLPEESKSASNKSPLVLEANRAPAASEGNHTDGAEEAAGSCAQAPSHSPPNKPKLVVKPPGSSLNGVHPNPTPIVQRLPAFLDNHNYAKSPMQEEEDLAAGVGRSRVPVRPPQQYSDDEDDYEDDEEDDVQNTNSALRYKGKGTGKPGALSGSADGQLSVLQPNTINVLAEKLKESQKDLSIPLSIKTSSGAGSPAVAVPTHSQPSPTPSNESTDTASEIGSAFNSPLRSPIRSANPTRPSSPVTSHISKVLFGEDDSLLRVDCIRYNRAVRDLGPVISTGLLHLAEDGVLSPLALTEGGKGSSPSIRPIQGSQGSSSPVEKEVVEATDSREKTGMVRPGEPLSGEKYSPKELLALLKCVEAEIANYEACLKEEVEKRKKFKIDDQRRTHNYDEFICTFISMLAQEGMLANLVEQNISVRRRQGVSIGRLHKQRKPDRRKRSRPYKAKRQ
inactive: [1] -0.226 | [2] -0.123 | [3] -0.156 | [4] 0.066 | [5] -0.037

BCCIP isoform 2 (UniProt Q9P287)
inactive: [1] -0.031 | [2] 0.002 | [3] -0.001 | [4] -0.035 | [5] 0.014

ALDH9A1 (UniProt P49189)
inactive: [1] 0.059 | [2] -0.193 | [3] 0.03 | [4] 0.098 | [5] 0.156

AGPS (UniProt O00116)
inactive: [1] -0.046 | [2] 0.081 | [3] 0.079 | [4] -0.031 | [5] -0.051

ANK2 (UniProt Q01484)
Chain of UniProt Q01484 (Q01484 whole entry, looked up): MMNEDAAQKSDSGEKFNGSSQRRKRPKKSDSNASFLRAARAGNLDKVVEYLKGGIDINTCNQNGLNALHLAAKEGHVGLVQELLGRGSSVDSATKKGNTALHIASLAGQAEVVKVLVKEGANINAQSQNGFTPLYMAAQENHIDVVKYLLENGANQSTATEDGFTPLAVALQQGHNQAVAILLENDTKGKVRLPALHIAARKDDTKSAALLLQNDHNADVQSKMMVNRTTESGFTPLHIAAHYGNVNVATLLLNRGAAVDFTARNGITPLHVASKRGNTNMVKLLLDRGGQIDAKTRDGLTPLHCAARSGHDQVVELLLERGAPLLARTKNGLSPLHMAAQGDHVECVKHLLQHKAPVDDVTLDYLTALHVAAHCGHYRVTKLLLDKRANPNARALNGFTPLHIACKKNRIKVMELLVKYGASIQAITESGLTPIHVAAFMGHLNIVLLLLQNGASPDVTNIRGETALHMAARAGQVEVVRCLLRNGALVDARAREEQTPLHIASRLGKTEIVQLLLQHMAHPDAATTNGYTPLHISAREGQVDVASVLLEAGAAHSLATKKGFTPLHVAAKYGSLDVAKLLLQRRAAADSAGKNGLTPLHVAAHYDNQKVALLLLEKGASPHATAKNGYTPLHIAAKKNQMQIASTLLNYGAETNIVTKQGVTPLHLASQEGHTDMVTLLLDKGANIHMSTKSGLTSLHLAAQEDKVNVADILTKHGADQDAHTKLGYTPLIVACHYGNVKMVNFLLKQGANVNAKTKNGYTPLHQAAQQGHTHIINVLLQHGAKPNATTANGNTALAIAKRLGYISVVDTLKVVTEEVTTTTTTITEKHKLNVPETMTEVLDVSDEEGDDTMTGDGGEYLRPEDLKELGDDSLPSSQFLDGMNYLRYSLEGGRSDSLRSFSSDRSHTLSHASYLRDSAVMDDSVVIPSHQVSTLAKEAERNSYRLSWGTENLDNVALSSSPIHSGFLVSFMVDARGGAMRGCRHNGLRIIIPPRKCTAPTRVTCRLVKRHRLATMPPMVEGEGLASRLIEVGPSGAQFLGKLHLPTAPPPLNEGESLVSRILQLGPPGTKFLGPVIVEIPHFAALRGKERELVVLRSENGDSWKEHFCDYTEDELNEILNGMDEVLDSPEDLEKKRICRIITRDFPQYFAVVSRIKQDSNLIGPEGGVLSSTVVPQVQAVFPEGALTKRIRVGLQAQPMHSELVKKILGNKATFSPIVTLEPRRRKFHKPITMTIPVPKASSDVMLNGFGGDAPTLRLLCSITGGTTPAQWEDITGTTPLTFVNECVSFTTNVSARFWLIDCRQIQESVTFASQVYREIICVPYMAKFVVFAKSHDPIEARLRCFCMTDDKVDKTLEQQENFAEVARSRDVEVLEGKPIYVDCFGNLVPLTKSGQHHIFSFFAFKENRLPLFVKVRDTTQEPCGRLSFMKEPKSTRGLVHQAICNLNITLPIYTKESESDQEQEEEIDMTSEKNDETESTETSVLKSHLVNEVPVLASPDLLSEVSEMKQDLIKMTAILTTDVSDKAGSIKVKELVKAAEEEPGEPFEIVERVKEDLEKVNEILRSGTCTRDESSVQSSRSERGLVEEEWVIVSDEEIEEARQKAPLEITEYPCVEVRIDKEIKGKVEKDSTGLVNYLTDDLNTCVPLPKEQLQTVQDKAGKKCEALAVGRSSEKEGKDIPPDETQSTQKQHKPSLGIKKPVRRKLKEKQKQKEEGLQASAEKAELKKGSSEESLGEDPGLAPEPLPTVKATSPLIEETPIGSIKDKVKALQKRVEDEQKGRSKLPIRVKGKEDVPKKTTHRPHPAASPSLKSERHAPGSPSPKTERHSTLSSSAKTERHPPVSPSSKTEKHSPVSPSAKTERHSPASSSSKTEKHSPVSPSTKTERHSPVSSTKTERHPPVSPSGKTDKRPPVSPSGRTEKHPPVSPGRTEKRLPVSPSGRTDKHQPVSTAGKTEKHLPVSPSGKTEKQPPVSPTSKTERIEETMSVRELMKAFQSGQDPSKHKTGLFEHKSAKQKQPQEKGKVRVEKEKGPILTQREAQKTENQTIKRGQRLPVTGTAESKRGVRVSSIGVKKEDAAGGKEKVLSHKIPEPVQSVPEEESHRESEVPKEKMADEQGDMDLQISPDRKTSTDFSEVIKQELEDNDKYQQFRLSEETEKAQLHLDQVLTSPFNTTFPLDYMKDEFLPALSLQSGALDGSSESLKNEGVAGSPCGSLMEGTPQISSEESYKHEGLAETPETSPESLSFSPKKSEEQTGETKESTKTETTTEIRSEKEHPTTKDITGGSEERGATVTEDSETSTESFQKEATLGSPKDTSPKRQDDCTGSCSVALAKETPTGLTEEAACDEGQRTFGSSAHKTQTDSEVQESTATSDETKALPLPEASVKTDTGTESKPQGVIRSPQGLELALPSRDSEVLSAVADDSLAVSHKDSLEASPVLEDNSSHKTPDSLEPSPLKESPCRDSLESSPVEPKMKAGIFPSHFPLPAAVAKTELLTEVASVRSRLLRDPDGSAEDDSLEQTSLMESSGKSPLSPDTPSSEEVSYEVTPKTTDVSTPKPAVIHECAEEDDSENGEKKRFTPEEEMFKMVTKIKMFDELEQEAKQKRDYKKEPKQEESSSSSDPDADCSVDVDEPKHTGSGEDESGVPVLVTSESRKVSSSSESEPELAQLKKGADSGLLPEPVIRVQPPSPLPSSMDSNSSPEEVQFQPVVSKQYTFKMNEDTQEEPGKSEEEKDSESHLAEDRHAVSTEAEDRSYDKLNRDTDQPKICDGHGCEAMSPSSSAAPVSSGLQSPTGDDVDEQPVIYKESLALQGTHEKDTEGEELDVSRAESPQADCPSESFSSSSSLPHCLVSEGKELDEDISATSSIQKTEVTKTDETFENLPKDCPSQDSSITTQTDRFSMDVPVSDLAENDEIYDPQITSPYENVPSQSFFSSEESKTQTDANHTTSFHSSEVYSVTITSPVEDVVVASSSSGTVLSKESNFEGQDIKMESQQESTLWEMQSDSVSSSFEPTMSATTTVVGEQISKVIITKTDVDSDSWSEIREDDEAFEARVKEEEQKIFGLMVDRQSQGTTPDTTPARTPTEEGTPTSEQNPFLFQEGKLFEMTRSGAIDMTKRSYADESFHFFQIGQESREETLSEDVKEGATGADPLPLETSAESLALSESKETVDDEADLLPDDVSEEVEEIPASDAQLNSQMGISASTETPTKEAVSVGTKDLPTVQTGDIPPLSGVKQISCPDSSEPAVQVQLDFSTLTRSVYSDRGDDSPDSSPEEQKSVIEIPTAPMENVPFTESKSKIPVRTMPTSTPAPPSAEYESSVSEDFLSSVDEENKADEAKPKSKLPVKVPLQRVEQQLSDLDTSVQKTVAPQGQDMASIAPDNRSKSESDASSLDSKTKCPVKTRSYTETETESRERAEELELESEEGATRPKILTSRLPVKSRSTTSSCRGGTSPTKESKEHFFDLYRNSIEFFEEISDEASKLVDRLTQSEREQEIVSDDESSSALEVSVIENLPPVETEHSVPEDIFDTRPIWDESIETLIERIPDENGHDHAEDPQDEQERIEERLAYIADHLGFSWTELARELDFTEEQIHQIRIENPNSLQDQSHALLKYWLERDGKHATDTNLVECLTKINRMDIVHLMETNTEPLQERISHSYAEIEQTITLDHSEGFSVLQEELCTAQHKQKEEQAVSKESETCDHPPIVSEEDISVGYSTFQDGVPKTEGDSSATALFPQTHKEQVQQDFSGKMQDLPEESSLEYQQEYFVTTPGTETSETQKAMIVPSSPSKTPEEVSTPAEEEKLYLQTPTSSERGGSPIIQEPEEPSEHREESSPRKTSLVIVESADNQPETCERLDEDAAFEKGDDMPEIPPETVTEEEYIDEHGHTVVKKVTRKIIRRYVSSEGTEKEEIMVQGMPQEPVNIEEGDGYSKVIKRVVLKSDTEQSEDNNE
inactive: [1] -0.019 | [2] 0.058 | [3] 0.071 | [4] 0.159 | [5] 0.02
